Each structure is given as a SMILES string. Compounds without any hit were thinned out: in the full panel of roughly 83,000, 20% have a hit.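 Single-concentration screen, 48 h exposure, 96-well plates. Endpoint: percent growth. Below 10 = active.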 Unmarked numbers belong to inactive results. Active and inactive are the calls of the source.

Test systems include NCI-H23 lung; NCI-H226 lung; NCI-H322M lung; HOP-62 NSCLC; NCI-H460 lung; HOP-92 NSCLC; NCI-H522 lung; A549/ATCC NSCLC; 786-0 renal; COLO 205 colon; DU-145 prostate; K-562 leukemia; MALME-3M melanoma; MDA-MB-231 breast; RXF 393 renal; SF-268 CNS; SF-295 CNS; SF-539 CNS; UACC-257 melanoma; M14 melanoma.
Holding throughout (test): NCI-60 one-dose screen, 48 h (100 = growth as untreated, 0 = no growth, -100 = all killed)
Common to all, as to details: 10 µM unless noted

In the case of `CC[C@H](C)[C@H](NC(=O)NC(C)(C)C)C(=O)N(C)[C@H](C[C@@H](OC(C)=O)c1nc(C(=O)N[C@@H](Cc2ccccc2)C[C@H](C)C(=O)OC)cs1)C(C)C`, the growth in the assay on NCI-H23 lung is 24.1%; in the assay on NCI-H226 lung, 16.3%; in the assay with NCI-H322M lung, 44.4%; in the assay on HOP-62 NSCLC it was 12.4%; in the assay on NCI-H460 lung, 1.65% (active); in the assay with HOP-92 NSCLC, 17.3%. Further, the growth is 14.4% in the assay with NCI-H522 lung; 19.1% in the assay with A549/ATCC NSCLC; -7.51% (active) in the assay with 786-0 renal; -53.8% (active) with COLO 205 colon; 1.97% (active) with DU-145 prostate; 7.43% (active) in the assay on K-562 leukemia. The growth with MALME-3M melanoma was 48.8%; in the assay on MDA-MB-231 breast, 13%; in the assay with RXF 393 renal it was 32.6%; with SF-268 CNS, 21.8%; in the assay on SF-295 CNS, 12.2%; with SF-539 CNS it was 2.57% (active). Further, the growth with UACC-257 melanoma is 43.8%; in the assay with M14 melanoma it was 2.12% (active).

Turning to `CC(=O)c1ccc(C(=O)NCC2CCC3(CC2)OOC2(CCCCC2)OO3)cc1`, the growth in the assay on NCI-H23 lung is 22.8%; with NCI-H226 lung, 85.8%; in the assay on NCI-H322M lung it was 89.8%; with HOP-62 NSCLC it was 16.4%; in the assay with NCI-H460 lung, 88.1%; in the assay on HOP-92 NSCLC, -31.4% (active). The growth is 60.8% with NCI-H522 lung; 23.5% in the assay on A549/ATCC NSCLC; -70.5% (active) in the assay on 786-0 renal; 97.1% with COLO 205 colon; 32.8% in the assay with DU-145 prostate; 56.2% in the assay on K-562 leukemia. For the same compound, the growth in the assay on MALME-3M melanoma was 74%; in the assay on MDA-MB-231 breast it was 70.9%; with RXF 393 renal it was 84.7%; in the assay with SF-268 CNS, 87.9%; with SF-295 CNS, 94.9%; in the assay with SF-539 CNS, 66.6%. For the same compound, the growth is 84.7% in the assay with UACC-257 melanoma and 90.2% with M14 melanoma.

In the case of `O=C1N[C@@H]2[C@@H](O)[C@@H](O)[C@H](O)C[C@H]2c2cc3c(c(O)c21)OCO3`, the growth is -14.9% (active) in the assay with NCI-H23 lung; -38.3% (active) with NCI-H226 lung; -14.7% (active) in the assay with NCI-H322M lung; -18.9% (active) in the assay with HOP-62 NSCLC; -15.1% (active) in the assay with NCI-H460 lung; -19% (active) in the assay on HOP-92 NSCLC. In addition, the growth in the assay with NCI-H522 lung is -32.6% (active); in the assay on A549/ATCC NSCLC, -8.4% (active); in the assay on 786-0 renal, -10.8% (active); in the assay on COLO 205 colon, -38.2% (active); with DU-145 prostate, -19.1% (active); with K-562 leukemia it was 1.86% (active). Moreover, the growth was -48.7% (active) with MALME-3M melanoma; -27.9% (active) with MDA-MB-231 breast; -37.3% (active) in the assay with RXF 393 renal; -4.43% (active) in the assay on SF-268 CNS; -11.5% (active) with SF-295 CNS; -29.7% (active) with SF-539 CNS. Besides, the results for the growth in the assay with UACC-257 melanoma and with M14 melanoma were -21.8% (active) and -81.7% (active), respectively.

Take `N#CCCNc1ccccc1`: the growth was 110% with NCI-H23 lung; 106% in the assay with NCI-H226 lung; 110% in the assay on NCI-H322M lung; 116% in the assay on HOP-62 NSCLC; 111% with NCI-H460 lung; 94.9% with HOP-92 NSCLC. In addition, the growth in the assay on NCI-H522 lung was 92.8%; with A549/ATCC NSCLC, 113%; in the assay with 786-0 renal, 120%; in the assay on COLO 205 colon, 118%; with DU-145 prostate, 116%; in the assay on K-562 leukemia, 98.3%. Besides, the growth in the assay with MALME-3M melanoma is 120%; in the assay with MDA-MB-231 breast, 111%; in the assay on RXF 393 renal, 106%; in the assay with SF-268 CNS, 97.7%; in the assay with SF-295 CNS, 101%; in the assay with SF-539 CNS it was 98.1%. Further, the growth is 118% with UACC-257 melanoma and 112% with M14 melanoma.

With `COc1ccc2c(c1)c(C1(O)CC(CSC#N)OC1=O)cn2C(=O)c1ccc(Cl)cc1` (stereo not given), the growth in the assay on NCI-H23 lung was 89.3%; with NCI-H226 lung it was 94.8%; with NCI-H322M lung, 73.5%; with HOP-62 NSCLC it was 104%; in the assay on NCI-H460 lung it was 104%; in the assay on HOP-92 NSCLC it was 109%. Moreover, the growth with NCI-H522 lung is 95.9%; with A549/ATCC NSCLC it was 98.6%; with 786-0 renal, 102%; with COLO 205 colon, 127%; in the assay on DU-145 prostate it was 114%; in the assay on K-562 leukemia it was 98.5%. Also, the growth with MALME-3M melanoma was 81.9%; with MDA-MB-231 breast, 92.9%; in the assay with RXF 393 renal it was 114%; with SF-268 CNS it was 106%; in the assay on SF-295 CNS, 90.2%; in the assay on SF-539 CNS, 96.3%. Moreover, the figures for the growth in the assay with UACC-257 melanoma and in the assay on M14 melanoma were 95.5% and 96.4%, respectively.

As to `Clc1ccc(N2COOC3(OOC2)C2CC4CC(C2)CC3C4)cc1`, the growth was 22% in the assay with NCI-H23 lung; 95.8% in the assay with NCI-H226 lung; 76.4% in the assay with NCI-H322M lung; 45.9% in the assay on HOP-62 NSCLC; 61.5% with NCI-H460 lung; -23.1% (active) in the assay on HOP-92 NSCLC. Also, the growth in the assay on NCI-H522 lung was -53.2% (active); in the assay with A549/ATCC NSCLC it was 47.4%; in the assay on 786-0 renal it was -4.34% (active); in the assay with COLO 205 colon, 101%; in the assay on DU-145 prostate it was 85%; in the assay on K-562 leukemia, 29.9%. The growth in the assay with MALME-3M melanoma was 26.3%; in the assay with MDA-MB-231 breast it was 82.9%; in the assay with RXF 393 renal it was 101%; with SF-268 CNS it was 58.1%; in the assay on SF-295 CNS, 70.6%; in the assay with SF-539 CNS, 23.5%. For the same compound, the growth in the assay with UACC-257 melanoma was 85.8%; with M14 melanoma, 65.9%.

As to `C=CC[PH+](c1ccccc1)c1ccccc1.C=CC[PH+](c1ccccc1)c1ccccc1.[Cl][Pt][Cl]`, the growth in the assay with NCI-H23 lung is 58.8%; in the assay with NCI-H226 lung, 73.9%; with NCI-H322M lung, 101%; with HOP-62 NSCLC, 95.8%; in the assay with NCI-H460 lung, 91.9%; with HOP-92 NSCLC, 16%. Also, the growth with NCI-H522 lung is 9.41% (active); in the assay on A549/ATCC NSCLC it was 88.2%; with 786-0 renal, 49.7%; in the assay on COLO 205 colon, 22.2%; in the assay on DU-145 prostate, 71.7%; in the assay with K-562 leukemia, 0.456% (active). Also, the growth with MALME-3M melanoma was -26.4% (active); in the assay with MDA-MB-231 breast, 41.8%; with RXF 393 renal, -16.6% (active); in the assay with SF-268 CNS it was 95.5%; in the assay on SF-295 CNS, 89.8%; with SF-539 CNS it was 68%. Also, the growth with UACC-257 melanoma was 80%; in the assay with M14 melanoma, 51.9%.

The record behind these values is PubChem BioAssay (NCI).
